# In PubChem BioAssay (Tox21):
# Results filed as inconclusive are left out. Entries that show only a call come without a potency. Some compounds were tested as several samples or in several runs, with calls that do not always agree. Calls of active or inactive are those of the source. Unless noted, the call rests on the fitted dose curve; in most records, active means well fitted curve in the direction sought with a large enough effect in the repeat runs; inconclusive means weak or mixed curves; inactive means no such curve, though single readings can be large; an effect the other way counts as inactive or inconclusive.
# Key:
# [1] = qHTS assay to identify small molecule agonists of H2AX (AID 1224845; active means well fitted activation curve with a large enough effect in the signal ratio in the repeat runs, not every such curve was filed as active; the % refers to the signal ratio; further: potency means the concentration at half of the fitted maximal effect)
# In short: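 Wild-type CHO-K1 cells, plated overnight, exposed 3hr at 37C to 15 concentrations (0.76% DMSO final). Lysed, then HTRF anti-pH2AX (S139) cryptate and anti-H2AX-d2 antibodies, 24 hr room temperature; 665/620 nm emission read.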
# [2] = qHTS assay to identify small molecule agonists of H2AX - cell viability counter screen (AID 1224847; calls by dose curve; further: nearly all actives have a fitted effect of over 30% in size; further: potency means the concentration at half of the fitted maximal effect)
# In short: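 Read-out: CellTiter-Glo luminescence, 30 min RT. Cells: wild-type CHO-K1, 1000/well, 10% FBS, plated overnight at 37C. Treatment: 15 concentrations, 3 hr, 37C, 0.76% DMSO.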
# [3] = qHTS assay to identify small molecule antagonists of the estrogen related receptor (ERR) signaling pathway from Tox21 library (AID 1224848); further: nearly all actives have a fitted effect of over 50% in size; further: potency means the concentration at half of the fitted maximal effect
# In short: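 ERR reporter cell line (from NTP) seeded 2,000 cells/well, rested 6 h at 37 C/5% CO2, then pin-dosed with compounds in DMSO. After 18 h at 37 C, ONE-Glo added; luminescence read after 30 min at room temperature.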
# [4] = qHTS assay to identify small molecule agonists of the estrogen related receptor (ERR) signaling pathway from Tox21 library (AID 1224849; calls by dose curve; further: nearly all actives have a fitted effect of over 15% in size); conditions: ERR reporter cell line, ONE-Glo luciferase, 18 h; at 92.4 µM (top of the series) unless noted
# In short: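 We plated ERR reporter cells, waited 6 h, added compounds in DMSO by pin tool and incubated them 18 h at 37 C. ONE-Glo was then added and luminescence read after 30 min.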
# [5] = qHTS RealTime-Glo MT Cell Viability Assay in HepG2 cells - 24 hour (AID 1224867); further: nearly all actives have a fitted effect of over 50% in size; further: potency means the concentration at half of the fitted maximal effect
# In short: (§1)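 Tox21 10K library screened in qHTS format on HepG2 cells carrying RealTime-Glo reagents. Compounds were added after a 5 h preincubation, and the luminescent signal from continuous culture was measured repeatedly during 40 h treatment.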
# [6] = A CellTox Green Cytotoxicity Assay to monitor cytotoxicity in HEK293 cells - 0 hour (AID 1224869); further: nearly all actives have a fitted effect of over 50% in size; further: potency means the concentration at half of the fitted maximal effect
# In short: (§2)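 Each value comes from one timepoint of a single continuous run in which HEK293 cells with CellTox Green were exposed to compound for up to 40 h at 37 C, dye fluorescence rising with cell death.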
# [7] = qHTS RealTime-Glo MT Cell Viability Assay in HepG2 cells - 40 hour (AID 1224870); further: nearly all actives have a fitted effect of over 50% in size; further: potency means the concentration at half of the fitted maximal effect
# In short: (§3)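 HepG2 cells (600/well) mixed with RealTime-Glo MT reagent, settled 5 h at 37 C/5% CO2 before compound addition. Nonlytic NanoLuc luminescence from viable-cell prosubstrate reduction read repeatedly during 40 h treatment at 37 C.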
# [8] = A CellTox Green Cytotoxicity Assay to monitor cytotoxicity in HEK293 cells - 40 hour (AID 1224871); further: nearly all actives have a fitted effect of over 45% in size; further: potency means the concentration at half of the fitted maximal effect
# In short: as §2
# [9] = qHTS RealTime-Glo MT Cell Viability Assay in HepG2 cells - 8 hour (AID 1224873); further: nearly all actives have a fitted effect of over 55% in size; further: potency means the concentration at half of the fitted maximal effect
# In short: as §3
# [10] = A CellTox Green Cytotoxicity Assay to monitor cytotoxicity in HEK293 cells - 24 hour (AID 1224875); further: nearly all actives have a fitted effect of over 45% in size; further: potency means the concentration at half of the fitted maximal effect
# In short: as §2
# [11] = qHTS RealTime-Glo MT Cell Viability Assay in HepG2 cells - 32 hour (AID 1224877); further: nearly all actives have a fitted effect of over 55% in size; further: potency means the concentration at half of the fitted maximal effect
# In short: as §1
# [12] = A CellTox Green Cytotoxicity Assay to monitor cytotoxicity in HepG2 cells - 24 hour (AID 1224878); further: nearly all actives have a fitted effect of over 45% in size; further: potency means the concentration at half of the fitted maximal effect
# In short: (§4)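 Continuous culture of HepG2 cells with a membrane-impermeant DNA dye; rising fluorescence marks dead cells. Compound exposure lasted up to 40 h at 37 C, with reads every 8 h from 0 h.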
# [13] = A CellTox Green Cytotoxicity Assay to monitor cytotoxicity in HepG2 cells - 40 hour (AID 1224879); further: nearly all actives have a fitted effect of over 40% in size; further: potency means the concentration at half of the fitted maximal effect
# In short: as §4
# [14] = A CellTox Green Cytotoxicity Assay to monitor cytotoxicity in HEK293 cells - 32 hour (AID 1224881); further: nearly all actives have a fitted effect of over 40% in size; further: potency means the concentration at half of the fitted maximal effect
# In short: as §2
# [15] = qHTS RealTime-Glo MT Cell Viability Assay in HEK293 cells - 32 hour (AID 1224868); further: nearly all actives have a fitted effect of over 50% in size; further: potency means the concentration at half of the fitted maximal effect
# In short: (§5)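 Luminescence generated by NanoLuc from substrate produced by living HEK293 cells served as the viability signal. Each value reflects the reading at its stated time point during continuous 40 h compound exposure at 37 C.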
# [16] = qHTS RealTime-Glo MT Cell Viability Assay in HEK293 cells - 16 hour (AID 1224872); further: nearly all actives have a fitted effect of over 50% in size; further: potency means the concentration at half of the fitted maximal effect
# In short: as §5
# [17] = qHTS RealTime-Glo MT Cell Viability Assay in HEK293 cells - 40 hour (AID 1224874); conditions: RealTime-Glo luminescence; max response: stronger effect = lower value; further: nearly all actives have a fitted effect of over 50% in size; further: potency means the concentration at half of the fitted maximal effect
# In short: (§6)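 qHTS format; HEK293 cells with NanoLuc/prosubstrate reagent, 37 C/5% CO2 for 5 h pre-dosing; compounds 23 nL in DMSO; luminescence at each time point reflects viable cells.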
# [18] = qHTS RealTime-Glo MT Cell Viability Assay in HEK293 cells - 0 hour (AID 1224880); further: nearly all actives have a fitted effect of over 45% in size; further: potency means the concentration at half of the fitted maximal effect
# In short: as §6
# [19] = A CellTox Green Cytotoxicity Assay to monitor cytotoxicity in HepG2 cells - 16 hour (AID 1224876); further: nearly all actives have a fitted effect of over 45% in size; further: potency means the concentration at half of the fitted maximal effect
# In short: as §4
SMILES,Potency [1],Potency [2],Potency [3],"activity change, positive = activation [4]",Potency [5],Potency [6],Potency [7],Potency [8],Potency [9],Potency [10],Potency [11],Potency [12],Potency [13],Potency [14],Potency [15],Potency [16],Potency [17],Potency [18],max response [17],Potency [19]
Cn1cc(C(=O)[C@@H]2CCc3nc[nH]c3C2)c2ccccc21,inactive,inactive,inactive,-13.3% [at 42.5 µM] (inactive),inactive,inactive,inactive,inactive,inactive,inactive,inactive,inactive,inactive,inactive,,,,,,
CCCCCCCCCCCCCCCCCC[N+](C)(C)C,inactive,90.1 µM (active),24.4 µM (active),-79.1% (inactive),,inactive,,21.9 µM (active),,39 µM (active),,,49.1 µM (active),21.9 µM (active),7.79 µM (active),24.6 µM (active),7.79 µM (active),inactive,,
CCOc1nc2cccc(C(=O)OC(C)OC(=O)OC3CCCCC3)c2n1Cc1ccc(-c2ccccc2-c2nn[nH]n2)cc1 (stereo not given),45 µM (active),63.5 µM (active),34.3 µM (active),-65.4% (inactive),,inactive,,30.9 µM (active),,34.6 µM (active),,43.6 µM (active),43.6 µM (active),30.9 µM (active),9.76 µM (active),11 µM (active),,,,
CN(C)[C@@H]1C(=O)C(C(N)=O)=C(O)[C@@]2(O)C(=O)C3=C(O)c4c(O)cccc4C[C@H]3C[C@@H]12,inactive,inactive,,-27.8% [at 42.5 µM] (inactive),inactive,inactive,inactive,inactive,inactive,inactive,inactive,,inactive,inactive,inactive,inactive,,inactive,1.21% (inactive),inactive
CCOC(=O)O[C@H](C)OC(=O)c1ccc2c(c1)cc(C(=O)NC1CCN(C(C)C)CC1)n2Cc1cc(-c2ccc(Cl)s2)on1,42 µM (active),37.5 µM (active),,,11.5 µM (active),inactive,10.2 µM (active),18.2 µM (active),16.2 µM (active),20.4 µM (active),10.2 µM (active),11.5 µM (active),10.2 µM (active),18.2 µM (active),11.5 µM (active),10.2 µM (active),11.5 µM (active),inactive,,11.5 µM (active)
CC[C@@]1(O)C(=O)OCc2c1cc1n(c2=O)Cc2cc3c(CN(C)C)c(O)ccc3nc2-1,1.39 µM (active),inactive,1.19 µM (active),-50.2% [at 42.5 µM] (inactive),,23.9 µM (active),5.35 µM (active),21.3 µM (active),inactive,23.9 µM (active),,10.7 µM (active),7.56 µM (active),23.9 µM (active),0.0674 µM (active),,0.0756 µM (active),inactive,,21.3 µM (active)
N#CSc1ccc(N)c([N+](=O)[O-])c1,inactive,inactive,43.5 µM (active),-63.3% (inactive),,inactive,inactive,,inactive,inactive,inactive,,,inactive,49.3 µM (active),43.9 µM (active),49.3 µM (active),inactive,,inactive
Cc1c(C)c2c(c(C)c1OC(=O)CCC(=O)O)CC[C@@](C)(CCC[C@H](C)CCC[C@H](C)CCCC(C)C)O2,inactive,inactive,inactive,-23.6% (inactive),,inactive,55.6 µM (active),,inactive,inactive,55.6 µM (active),,,inactive,,inactive,,,,inactive
O=C1C=CC(=O)N1c1ccc(Cc2ccc(N3C(=O)C=CC3=O)cc2)cc1,inactive,50.5 µM (active),,,12.3 µM (active),inactive,15.5 µM (active),11 µM (active),12.3 µM (active),38.9 µM (active),12.3 µM (active),,7.76 µM (active),19.5 µM (active),11 µM (active),17.4 µM (active),12.3 µM (active),,,13.8 µM (active)
COC(=O)C1=C(C)NC(C)=C(C(=O)OCCc2ccc(N3CCN(C(c4ccccc4)c4ccccc4)CC3)cc2)C1c1cccc([N+](=O)[O-])c1 (stereo not given),inactive,inactive,,,inactive,inactive,inactive,inactive,inactive,inactive,inactive,,inactive,inactive,inactive,inactive,,inactive,0.767% (inactive),inactive
Oc1cc2ccccc2c2ccccc12,17.9 µM (active),28.4 µM (active),,,11 µM (active),inactive,11 µM (active),15.5 µM (active),11 µM (active),19.5 µM (active),11 µM (active),11 µM (active),11 µM (active),17.4 µM (active),11 µM (active),6.92 µM (active),11 µM (active),,,13.8 µM (active)
CC(=O)SC[C@@H](Cc1ccccc1)C(=O)NCC(=O)OCc1ccccc1,inactive,inactive,,,inactive,inactive,inactive,inactive,inactive,inactive,inactive,inactive,inactive,inactive,inactive,inactive,,inactive,0.0146% (inactive),inactive
O=C(Nc1cccc([N+](=O)[O-])c1)c1cc2ccccc2cc1O,inactive,11.3 µM (active),,-21.9% (inactive),inactive,inactive,inactive,inactive,inactive,inactive,inactive,inactive,inactive,inactive,,,,,,
CCN(C(=O)c1cc(C)cc(OC[C@H](C)Nc2ccncc2)c1)C(C)C,inactive,inactive,,,inactive,inactive,inactive,inactive,inactive,inactive,inactive,,inactive,inactive,inactive,inactive,,inactive,-9.99% (inactive),
Clc1ccc2n[nH]nc2c1,inactive,inactive,,,inactive,inactive,inactive,inactive,inactive,inactive,inactive,inactive,inactive,inactive,inactive,inactive,,inactive,4.16% (inactive),inactive
Oc1cccc2cc3cccc(O)c3c(O)c12,inactive,inactive,,,inactive,inactive,inactive,inactive,inactive,inactive,,,inactive,inactive,inactive,inactive,,inactive,0.771% (inactive),inactive
CC[C@H](c1ccc(O)cc1)[C@@H](CC)c1ccc(O)cc1,inactive,101 µM (active) and inactive,,,inactive,inactive,inactive,34.7 µM (active) and inactive,inactive,inactive,inactive,49 µM (active),49 µM (active),38.9 µM (active) and inactive,27.5 µM (active),inactive,24.5 µM (active),,,49 µM (active)
C[C@]12CCC(=O)C=C1CC[C@@H]1[C@@H]2[C@@H](O)C[C@@]2(C)[C@H]1CC[C@]2(O)C(=O)COC(=O)CCC(=O)O,inactive,inactive,,,inactive,inactive,inactive,inactive,inactive,inactive,inactive,inactive,inactive,inactive,inactive,inactive,,10.7 µM (active),-8.8% (inactive),inactive
COc1c(C)c2c(c(O)c1C/C=C(\C)CCC(=O)O)C(=O)OC2,0.875 µM (active),inactive,inactive,,inactive,inactive,inactive,inactive,inactive,inactive,,inactive,inactive,inactive,,inactive,,inactive,,inactive
Cc1onc(-c2ccccc2Cl)c1C(=O)N[C@@H]1C(=O)N2[C@@H]1SC(C)(C)[C@@H]2C(=O)O,inactive,inactive,,,inactive,inactive,inactive,inactive,inactive,inactive,inactive,inactive,inactive,inactive,inactive,inactive,,inactive,-0.669% (inactive),inactive
Cc1cc(C2CCCCC2)n(O)c(=O)c1,9.82 µM (active),inactive,,,inactive,inactive,inactive,,inactive,inactive,inactive,inactive,,inactive,1.69 µM (active),,1.69 µM (active),inactive,,inactive
C[C@@H]1C[C@H]2[C@@H]3CCC4=CC(=O)C=C[C@]4(C)[C@@]3(Cl)[C@@H](O)C[C@]2(C)[C@@]1(OC(=O)c1ccco1)C(=O)CCl,inactive,inactive,13.3 µM (active),-51.1% [at 42.5 µM] (inactive),,inactive,,inactive,,inactive,,inactive,inactive,inactive,inactive,inactive,,inactive,-19.5% (inactive),
CSc1ccc(C(=O)c2[nH]c(=O)[nH]c2C)cc1,inactive,inactive,inactive,,inactive,inactive,inactive,inactive,inactive,inactive,,inactive,inactive,inactive,inactive,inactive,,inactive,2.74% (inactive),inactive
C[n+]1ccn(Cc2ccccc2)c1,inactive,inactive,,-31.8% (inactive),inactive,inactive,inactive,inactive,inactive,inactive,inactive,inactive,inactive,inactive,,inactive,,inactive,,inactive
CCOc1ccc2nc3cc(N)ccc3c(N)c2c1,inactive,inactive,,,10.7 µM (active),inactive,8.49 µM (active),21.3 µM (active),inactive,,8.49 µM (active),23.9 µM (active),6.01 µM (active),,15.1 µM (active),,13.4 µM (active),inactive,,inactive
